# PubChem BioAssay AID488908 (National Center for Advancing Translational Sciences (NCATS), 2010)
# Results filed as inconclusive are left out. Unmarked numbers belong to inactive results. Activity calls are given as the source filed them. The call rests on the fitted dose curve; in most records, active means well fitted inhibition curve with a large enough effect; inconclusive means small, poorly fitted or top-dose-only effect; inactive means flat fitted curve, though single readings scatter.
# Assay: Secondary Assay for lipid storage modulators: Cytotoxcity for probe SAR
# Conditions: Drosophila S3 cells viability, CellTiter-Glo luminescence, 24 h, with oleic acid added (1 µL, 400 µM); series mostly up to 46.1 µM; activity change, negative = cytotoxicity: at the top concentration
# Summary of the method: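 Drosophila S3 embryonic cells, 5,000/well, exposed to compound at several concentrations with 400 uM oleic acid stock added, 24 h at 24 degrees C; viability by CellTiter-Glo luminescence.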
Structure (SMILES),Potency,"activity change, negative = cytotoxicity"
O=C(NC1CCCc2c1cnn2-c1ccc(F)cc1F)C1CCCCC1 (configuration not stated),0.791 µM (active),
Cc1sc(NC(=O)Cc2cccs2)nc1-c1ccccc1,,-24.1%
O=C(Cc1cccs1)Nc1nc(-c2ccc3c(c2)CCC3)cs1,,-15.7%
Cc1ccc(NC(=O)c2ccc(CN3CCN(C)CC3)cc2)cc1Nc1nc(-c2cccnc2)cs1,,-27.6%
COc1ccc(CCNC(=O)c2cc3sccc3n2Cc2ccccc2)cc1OC,,-27.8%
Cc1ccc(C)c(-c2csc(NC(=O)CSc3nnc(Nc4ccc(OC(F)(F)F)cc4)s3)n2)c1,,-11.8%
CCc1sc(NC(=O)Cc2cccs2)nc1-c1ccccc1,,-14.1%
COc1ccc(CCNC(=O)c2cc3sc(C)cc3n2C)cc1OC,,-27.1%
O=C(O)CCc1ccc(NCc2cccc(Oc3ccccc3)c2)cc1,,-4.63%
O=C(NC1CCCc2c1cnn2-c1ccc(F)cc1F)c1cccs1 (configuration not stated),8.88 µM (active),
O=C(NC1CCCCC1)NC1(C(=O)N2CCCC2)CCCCC1,,-9.55%
CCOc1ccc(CCNC(=O)C2=C(C)OCCO2)cc1OCC,,-6.76%
CCOc1ccc(CCNC(=O)c2cc3sc(Cl)cc3n2CC)cc1OCC,,-22.5%
CN(C)CC(=O)NC1CCCc2c1cnn2-c1ccc(F)cc1F (configuration not stated),,-8.45%
COc1ccc(-c2csc(NC(=O)CSc3nnc(NC4CC4)s3)n2)cc1OC,,-10.9%
CCOc1ccc(CCNC(C)=O)cc1OCC,,-2.17%
O=C(NC1CCCc2c1cnn2-c1cc(F)cc(F)c1)c1cccc2nccnc12 (configuration not stated),,-6.12% [at 30.7 µM]
